# Compound activity: PubChem, National Center for Advancing Translational Sciences (NCATS)
# In the library only some 2.4% were active in any assay of this set; here they are far more common.
# D2 ag-1: D2 dopamine receptor (human) agonism. AID 485358. HEK293 T-REx D2 cells, calcium flux agonist mode. activation, % at 2 µM. 340,000 tested, 0.53% active;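 active = activation over 3 SD above normal in the single-dose calcium agonist read, cut at about 30% in these data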; also: 0% is about no effect
# Target sequence (P14416 whole entry, looked up): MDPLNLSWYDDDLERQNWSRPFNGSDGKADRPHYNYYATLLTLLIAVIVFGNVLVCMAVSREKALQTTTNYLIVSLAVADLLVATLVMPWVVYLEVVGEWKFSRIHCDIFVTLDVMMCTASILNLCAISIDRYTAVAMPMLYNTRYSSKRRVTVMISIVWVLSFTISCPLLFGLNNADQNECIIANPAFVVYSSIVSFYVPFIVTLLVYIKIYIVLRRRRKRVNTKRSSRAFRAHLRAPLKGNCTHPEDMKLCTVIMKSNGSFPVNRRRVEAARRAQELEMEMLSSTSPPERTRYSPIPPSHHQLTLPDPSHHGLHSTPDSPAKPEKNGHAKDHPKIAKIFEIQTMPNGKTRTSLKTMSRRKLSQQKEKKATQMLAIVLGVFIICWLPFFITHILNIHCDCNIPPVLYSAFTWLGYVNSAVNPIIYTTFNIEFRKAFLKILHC
#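 Tetracycline-induced HEK293 T-REx cells with force-coupled D2 receptor, plated overnight at 30 C, loaded with no-wash calcium dye. After a 10 s baseline, compound was pin-added and calcium flux read kinetically for 180 s; calcium rises flagged agonists.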
# D2 ag-2: human D2 receptor agonism in beta-arrestin assay; DiscoveRx PathHunter D2 beta-arrestin, luminescence, 90 min; 100% = 57 uM dopamine signal; P14416; activation, % (no concentration beside the values); 360,000 tested, 0.084% active; AID 624465; in the data active = activation above about 40%; inconclusive = between about 15% and that limit
#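 Agonist mode: compounds alone added to overnight-plated D2 PathHunter cells for 90 min at 37 C, with 57 uM final dopamine (EC100) defining full response. Beta-arrestin recruitment detected by chemiluminescent reagent, read after 1 h at ambient temperature.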
# D2 PAM-1: potentiates the human D2 dopamine receptor allosterically. potentiation, % (no concentration beside the values). 360,000 tested, 0.23% active. DiscoveRx D2 beta-arrestin cells, luminescence, 90 min; 100% = 57 uM dopamine signal; in the data active = potentiation above about 50%; inconclusive = mostly about 30% to 49%
#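 D2 cells co-treated with compound plus 50 nM dopamine (EC20) for 90 min at 37 deg C to detect potentiation. Beta-arrestin recruitment was read as enzyme-fragment luminescence after 1 h at ambient temperature. Full response was set by 57 uM dopamine.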
# D2 antagonist: D2 dopamine receptor (human) antagonism. P14416. HEK293 TREx D2 cells, calcium flux, dopamine EC80. inhibition, % at 10 µM. 340,000 tested, 2% active. AID 485344; in the data active = inhibition above about 30%; inactive = below that, where a call was filed; also: 0% is about no effect
#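 Dopamine at EC80 is the agonist stimulus; test compounds precede it by 180 s. Calcium flux read kinetically in a force-coupled, inducible HEK293 T-REx D2 cell line.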
# D2 PAM-2: D2 dopamine receptor (human) potentiation; P14416; HEK293 T-REx D2, calcium flux, EC20 dopamine potentiation; potentiation, % at 10 µM; 340,000 tested, 0.34% active;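 active = potentiation over 3 SD above the plate norm, cut at about 30% in these data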; also: 0% is about no effect
#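 Potentiation of an EC20 dopamine calcium response is measured in a force-coupled, tetracycline-inducible Hek293 Trex D2 line. Compound-only kinetic reads over 180 s flag agonists before dopamine addition.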
# Active calls of the source: *; ? = inconclusive; nt = no result given; ! = repeats disagree.
SMILES,D2 ag-1,D2 ag-2,D2 PAM-1,D2 antagonist,D2 PAM-2
CC1CCCN(c2ncnc3c2nnn3C)C1 (stereo not given),-2.0,nt,nt,nt,4.2
COc1cc2c(cc1OC)CN(C(=O)Nc1ccccc1Cl)CC2,0.9,-2.4,0.1,34.7*,-18.3
COc1ccc(Cl)cc1NC(=S)N1CCN(c2ccccn2)CC1,20.7,2.2,-3.6,34.9*,-7.6
CCC(C)NCCOc1cccc(Br)c1 (stereo not given),-0.7,0.7,-34.5,45.0*,-16.7
COc1ccc(C(CNC(=O)C(C)(C)Oc2ccc(Cl)cc2)N2CCCCC2)cc1 (stereo not given),-0.8,-2.9,-45.1,86.1*,-29.7
O=C1C=C(c2cc3ccccc3s2)C[C@@H](c2ccc(Cl)cc2)C1,nt,-4.5,-4.0,nt,nt
COc1ccccc1C(C)NCC(=O)NCC(=O)Nc1ccc(F)c(F)c1F (stereo not given),0.0,-0.4,-19.3,-0.8,-11.3
CC(C)c1cccc(C(C)C)c1NC(=O)c1ccccc1,-1.5,-4.2,-0.2,42.8*,-11.9
O=C(N/N=C/c1ccc(O)cc1)c1csc2ccccc12,0.0,0.7,-4.7,32.0*,4.4
Cc1cc(NC(=O)C(C)SCC(=O)OC(C)C(=O)Nc2ccccc2C)no1 (stereo not given),0.6,-2.5,-0.7,13.7,-13.0
Cc1c(Cl)cccc1NC(=O)c1ccc2c(c1)CCCN2S(C)(=O)=O,0.0,nt,nt,nt,0.2
CC(C)Oc1ccc(CNC(=O)C2CCN(C(=O)N3CC(C)Oc4ccccc43)CC2)cc1 (stereo not given),2.3,nt,nt,nt,-6.2
CN(Cc1ccc(F)cc1)S(=O)(=O)c1nnc(NC(=O)c2ccc(F)cc2)s1,1.5,nt,nt,nt,-5.2
CCCn1c(Nc2ccccc2)nc2ccccc21,0.0,-6.4,-30.7,-16.9,-5.3
O=C(NCc1cccs1)c1ccc2sc([C@H]3C[C@H](O)[C@@H](CO)O3)nc2c1,nt,-5.1,-1.2,nt,nt
COc1ccc(N2CCN(S(=O)(=O)c3c(C)[nH]c(=O)[nH]c3=O)CC2)cc1,0.5,nt,nt,nt,0.1
OCCC1CN(Cc2ccc(F)cc2Cl)CCN1CCc1ccccc1 (stereo not given),0.4,3.4,-23.7,29.6,-17.5
O=C(C1CCN(S(=O)(=O)N2CCOCC2)CC1)N1CCc2ccccc21,-0.5,-4.6,-14.1,35.6*,0.1
Cc1cccc(NC(=O)NC(C)C(c2cccs2)N2CCOCC2)c1 (stereo not given),0.7,-5.8,-10.5,30.3*,10.8
Cc1ccc(S(=O)(=O)/N=C2\C=C(NS(=O)(=O)c3ccccc3)C(=O)c3ccccc32)cc1,nt,-2.8,1.4,nt,nt
Cc1cc2cc(CNC(=O)c3cccs3)ccc2n1C,51.9*,-2.1,-7.0,1.0,-11.9
Cc1cccc(NC(=S)NC2CC3CCCC(C2)N3Cc2cccs2)c1C (stereo not given),0.5,-1.2,-24.2,68.6*,-22.1
Fc1ccc(-n2cc(CNCCc3ccncc3)c(-c3ccccc3Cl)n2)cc1,0.5,-2.7,-8.9,31.3*,-13.8
S=C(Nc1ccc(Cl)cc1Cl)N1CCN(c2ccccn2)CC1,7.8,2.2,-1.3,18.2,1.1
Cc1c(NC(=O)CSCc2ccc(Br)cc2)c(=O)n(-c2ccccc2)n1C,0.3,-3.8,-5.3,42.4*,-6.4
SMILES,D2 ag-1,D2 ag-2,D2 PAM-1,D2 antagonist,D2 PAM-2
CC(=O)c1cccc(N2C(=NC(=O)CCc3ccccc3)SC3CS(=O)(=O)CC32)c1 (stereo not given),-0.3,-1.7,-7.0,31.8*,-1.8
CC(=O)Oc1oc(-c2ccccc2)nc1/C=N/c1ccccn1,0.7,1.7,-10.8,-4.8,-1.5
COc1ccc(C(CNC(=O)COc2ccc(Cl)c(C)c2)N2CCCCC2)cc1 (stereo not given),0.4,-0.3,-34.0,36.5*,-27.2
COC(=O)c1c(C(=O)OC)c2ccccn2c1C(=O)c1ccc([N+](=O)[O-])cc1,nt,3.0,21.0,nt,nt
COc1ccc(NC(=O)CCc2c(C)nc3nc(CNC(=O)OC(C)(C)C)nn3c2C)cc1OC,nt,nt,nt,nt,10.5
CCCOc1ccc(C(=O)NNC(=S)NC(=O)c2ccccc2)cc1,44.6*,0.1,-17.2,-8.3,-18.0
CCOC(=O)CSc1nc2sc3c(c2c(=O)n1CC)CCCC3,-1.5,nt,nt,nt,1.5
